Data as given in PubChem BioAssay AID1240 (Sanford-Burnham Center for Chemical Genomics, 2008).
Out of some 50,000 compounds screened, about 800 (1.6%) showed an effect of 50% or more. This excerpt belongs to a sample that is enriched for strong results.

These molecules were tested against Bcl-2-like protein 10 (Homo sapiens) (UniProt Q9HD36) (assay: TR3 peptide-Bcl-B binding displacers, biochemical primary FP assay, phenotype converters (AID 1240;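 note: 0% = Bcl-B with tracer peptide and DMSO and 100% = tracer peptide lacking Bcl-B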)). Details: GST-Bcl-B / FITC-TR3 peptide fluorescence polarization; stronger effect = higher value; compound at 3.75 mg/L.
Chain of Bcl-2-like protein 10 (Homo sapiens) (Q9HD36 whole entry, looked up): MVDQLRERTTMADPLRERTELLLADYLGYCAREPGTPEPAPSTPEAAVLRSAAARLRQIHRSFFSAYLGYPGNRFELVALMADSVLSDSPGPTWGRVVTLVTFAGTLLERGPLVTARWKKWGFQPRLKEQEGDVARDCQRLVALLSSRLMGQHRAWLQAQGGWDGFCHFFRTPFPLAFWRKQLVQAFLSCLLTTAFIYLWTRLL

| Structure (SMILES) | displacement [%] |
| --- | --- |
| CCCOc1ccc(N2C(=O)CC(NCCNc3ccc([N+](=O)[O-])cn3)C2=O)cc1 (configuration not stated) | -1.7 |
| O=C1N=C(N2CCOCC2)S/C1=C/c1ccc(Cl)cc1 | -0.1 |
| COc1ccc2c(c1OC)C(=O)N(c1cccc(Cl)c1)C2=O | -23.7 |
| O=C(CC1S/C(=N\N=C\c2ccccc2)NC1=O)Nc1ccc(C(=O)O)cc1 (configuration not stated) | 69.5 |
| CC(=O)Oc1cc2ccccc2cc1O | 3.9 |
| Cc1cccnc1NC(=O)c1cc2c(ccc3ccccc32)oc1=O | 93 |
| O=S(=O)(c1ccc(Cl)cc1)n1cccc1 | 6.8 |
| O=C1/C(=C\c2ccc(N3N=C(c4ccccc4)CC3c3ccccc3)cc2)SC(=S)N1C1CCS(=O)(=O)C1 (configuration not stated) | -14.9 |
| COc1cc(/C=C2\C(=O)NN(c3ccccc3)C2=O)ccc1OCc1ccccc1F | 8.9 |
| CCOC(=O)C1=C(O)/C(=C/c2ccc(N(C)C)cc2)SC1=Nc1ccc(Cl)cc1 | 170 |
| COc1cc(OC)c(OC)cc1CN1CCN(Cc2cc(OC)c(OC)cc2Br)CC1 | 1.2 |
| Cc1ccccc1NC(=O)c1ccc(C)c(S(=O)(=O)NCc2ccccc2)c1 | -9.5 |
| COc1cc(/C=C2\SC(=S)NC2=O)ccc1Oc1ccc([N+](=O)[O-])cn1 | 20.6 |
| Cc1ccc(C(=O)Nc2c(C(=O)N3CCC(Cc4ccccc4)CC3)cnn2-c2ccccc2)cc1 | -8.3 |
| CCc1cc(C)cc(OCCn2cc(C=C3C(=O)NC(=S)NC3=O)c3ccccc32)c1 | 14.7 |
| Cc1ccc2nc(/C(C#N)=C/c3cc(Br)ccc3OCc3ccccc3)[nH]c2c1 | -2.3 |
| Cc1ccc(/C=C/C(=O)Nc2cccc3ncccc23)o1 | 27.1 |
| CCCCNC(=O)/C(=C/c1ccc(C)o1)NC(=O)c1ccccc1 | 13.1 |
| COc1ccc(C(=O)/C=C/c2ccc(-c3ccc([N+](=O)[O-])cc3)o2)cc1 | 133 |
| CCC1=NN2C(=N)/C(=C/c3cccc(OCc4ccccc4F)c3)C(=O)N=C2S1 | 6.1 |
| COc1ccc(-n2cnc3cc(NS(=O)(=O)c4ccc(C)cc4)ccc32)cc1 | -1.2 |
| Cc1ccsc1/C=C(\C#N)c1nc(-c2cc3cc(Br)ccc3oc2=O)cs1 | -10.8 |
| CCC1=NN2C(=N)/C(=C/c3ccc(-c4ccc(C(=O)O)cc4)o3)C(=O)N=C2S1 | 44.1 |
| Cc1cc(C=C2C(=O)NC(=O)NC2=O)c(-c2ccccc2)n1-c1ccccc1 | 150 |
| O=C(CN(c1cccc([N+](=O)[O-])c1)S(=O)(=O)c1ccccc1)NCC1CCCO1 (configuration not stated) | -4.4 |

| Structure (SMILES) | displacement [%] |
| --- | --- |
| N#C/C(=C\c1ccc(-c2ccc(Cl)c(Cl)c2)o1)C(N)=O | 7.8 |
| Cc1cc(C=C2C(=O)NC(=O)NC2=O)c(C)n1-c1ccc(N2CCOCC2)cc1 | 126 |
| CC(=NCCN1CCNCC1)C1=C(O)CC(C)(C)CC1=O | -4.3 |
| O=C(CN1C(=O)/C(=C/c2cccc(Br)c2)SC1=S)Nc1ccccn1 | 69 |
| CCOc1cc(/C=c2/sc3nc4ccccc4n3c2=O)cc(I)c1OCC | 77.3 |
| CCOC(=O)CNC1CC(C)(C)NC(C)(C)C1 | -1.2 |
| CCN(CC)CCN1C(=O)C(O)=C(C(=O)/C=C/c2ccccc2)C1c1ccccc1[N+](=O)[O-] (configuration not stated) | 3.2 |
| COC(=O)C1=CNC=C(C(=O)OC)C1c1cccc(OCc2ccccc2)c1 | 1.2 |
| CCOC(=O)c1cc2n(c1N(C(C)=O)C(C)=O)-c1ccccc1C2=O | -4.9 |
| Cc1ccccc1C(=O)O/N=C(\N)c1cccc([N+](=O)[O-])c1 | -7.1 |
| N#C/C(=C/c1ccco1)c1nc(-c2cc3ccccc3oc2=O)cs1 | -1.2 |
| CN1C(N)=NC(=O)C12COC(c1cccnc1)OC2 (configuration not stated) | 7.8 |
| CCCCNc1ccc2c3c(cc(=O)n2C)-c2ccccc2C(=O)c13 | 129 |
| O=C1S/C(=C/c2ccc(-c3ccc(F)cc3)o2)C(=O)N1c1ccccc1 | 12.2 |
| O=C(Nc1ccncc1)c1cc2c(ccc3ccccc32)oc1=O | 9.6 |
| CCN(CC)c1ccc(/C=C2/C(=O)NN(c3ccc(C)c(Cl)c3)C2=O)c(O)c1 | 59.2 |
| COc1ccc(/C=C2/SC(=O)NC2=O)c(OC)c1 | 4.9 |
| CC(C)C(=O)Nc1cc(C(F)(F)F)cc(C(F)(F)F)c1 | -2.9 |
| COCCNCCOc1c(C)cc(Cl)cc1C | 7.2 |
| COc1ccc(NC(=O)c2c(NC(=O)c3ccccc3)sc3c2CCCC3)cc1 | 5.7 |
| O=C(N/N=C/c1ccc(O)cc1)c1cc(C2CC2)[nH]n1 | -10.1 |
| COc1ccc(C/C(N)=N/OC(=O)c2cccs2)cc1 | 8.1 |
| COC(=O)C1=C(C)N(c2ccccc2)C(=O)/C1=C\c1ccc(C(=O)OC)cc1 | 130 |
| CCOC(=O)c1nc2ccccc2[nH]c1=O | 14.3 |
| CCOC(=O)C1=C(C)N=c2s/c(=C/c3cccc([N+](=O)[O-])c3)c(=O)n2C1c1ccccc1Cl (configuration not stated) | 10.2 |

| Structure (SMILES) | displacement [%] |
| --- | --- |
| CCOc1ccc(C2=C/C(=C/c3ccc(OC)cc3)C(=O)O2)cc1 | -0.6 |
| O=C(CSCc1ccccc1)Nc1nnc(/C=C/c2ccccc2)s1 | 39.9 |
| CC(C(=O)NN)C1=NC(C)(C)Cc2ccccc21 (configuration not stated) | -17.7 |
| O=C(O)CCN1C(=O)/C(=C\c2ccc3c(c2)OCO3)SC1=S | -2.7 |
| CCN1C(=O)/C(=C\c2ccccc2)C(C(=O)OC)=C1C | -23.3 |
| Clc1ccccc1COc1cccc(/C=N/Nc2nc(N3CCOCC3)nc(N3CCOCC3)n2)c1 | 2.6 |
| CCOC(=O)C1=C(C)N=c2s/c(=C\c3ccco3)c(=O)n2C1c1ccccc1OC (configuration not stated) | 74.3 |
| O=c1c2ccccc2nc(/C=C/c2ccccc2[N+](=O)[O-])n1-c1cccc2ccccc12 | -7 |
| CCOC(=O)C1=C(O)/C(=C/c2cccc(O)c2)SC1=Nc1ccc([N+](=O)[O-])cc1 | -1.1 |
| O=C1c2cccc3c(N4CCCCC4)ccc(c23)C(=O)N1c1ccc(Cl)cc1 | 5.7 |
| Cc1ccc(C(=O)Nc2ccc(S(=O)(=O)N3CCc4ccccc43)cc2)cc1 | 1.6 |
| COc1ccc(OCC(=O)Nc2ccc(OC)c(OC)c2)cc1 | -4.2 |
| O=C(O)CCCCCN1C(=O)C(O)=C(C(=O)/C=C/c2ccccc2)C1c1ccccc1Cl (configuration not stated) | -7.2 |
| COc1cc(OC)c(C(=O)N2CC(=O)Nc3ccccc32)c(OC)c1 | 4.9 |
| COc1ccc(C2=C/C(=C/c3ccc(OC)cc3OC)C(=O)O2)cc1 | 144 |
| CCCOc1ccc(Br)cc1/C=C(/C#N)c1nc2ccc(C)cc2[nH]1 | 69.3 |
| CC(C)(C)C1(O)CC(c2ccccc2)=NO1 (configuration not stated) | 18.6 |
| CCOC(=O)c1c(C)oc2cc(Br)c(OCC(=O)OCc3ccccc3)cc12 | 10.8 |
| C=CCOc1ccc(Cl)cc1/C=C1/C(=N)N2N=C(CCC)SC2=NC1=O | -25.3 |
| CCc1cc2c(=O)c(-c3nc4ccccc4s3)coc2c(CN(C)C)c1O | -15 |
| CCn1c2ccccc2c2cc(/C=N/Nc3ccc([N+](=O)[O-])cc3)ccc21 | -7.5 |
| COc1ccc(S(=O)(=O)N(CC(=O)N[C@@H]2CCCC[C@H]2O)c2ccc(C)cc2)cc1OC | 0.1 |
| COc1cc([N+](=O)[O-])ccc1-c1ccc(/C=C2\C(=O)NC(=S)N(c3ccc(Cl)cc3)C2=O)o1 | 16.2 |
| CC(C)=N/N=C1/NC(=O)C(CC(=O)Nc2ccc(C)cc2C)S1 (configuration not stated) | -0.5 |
| O=C(CCN1C(=O)/C(=C\c2cccs2)SC1=S)Nc1nccs1 | 120 |

| Structure (SMILES) | displacement [%] |
| --- | --- |
| CCOC(=O)C1=C(O)/C(=C/c2ccc(F)cc2)SC1=Nc1ccc([N+](=O)[O-])cc1 | 59.1 |
| O=C1/C(=C/Nc2ccccc2NS(=O)(=O)c2ccccc2)CCc2ccccc21 | 10.4 |
| COc1ccc(-c2occ(C(=O)O)c2C(=O)O)cc1 | 0.2 |
| COc1cc(C(=O)O)c(-n2c(C)ccc2C)cc1OC | 74.7 |
| O=C(O)c1cnn2c(C(F)(F)F)cc(-c3cccs3)nc12 | 5.9 |
| CCOC(=O)c1c(NC=O)sc2c1CCC/C2=N\O | 148 |
| CC(C)CCOC(=O)c1ccc2c3c(onc13)-c1ccccc1C2=O | 21 |
| O=C(Nc1ccc(-c2nc3ncccc3o2)cc1)c1ccc(-c2cccc(Cl)c2)o1 | 14.3 |
| COC(=O)c1ccccc1NC(=O)c1cc(-c2ccc(OC)cc2OC)nc2ccccc12 | -3 |
| Cc1cc(NC(=O)CCN2C(=O)/C(=C/c3ccccc3)SC2=S)no1 | 5.3 |
| COc1ccccc1C(=O)Nc1nnc(C(C)(C)C)s1 | -11.4 |
| O=C(/C=C/c1ccc(-c2cccc(C(F)(F)F)c2)o1)c1ccc(F)cc1 | -28.8 |
| CN1C(=O)/C(=C\c2ccc(OCc3cccc4ccccc34)cc2)SC1=S | -0.8 |
| CCCC(=O)Nc1ccc2nn(-c3ccc(F)cc3)nc2c1 | 0.6 |
| Cc1ccc(/C(O)=C/c2nc3ccccc3oc2=O)o1 | 116 |
| CCOC(=O)C(=O)Nc1nc(C23CC4CC(CC(C4)C2)C3)cs1 | 3.2 |
| O=C(COc1ccccc1[N+](=O)[O-])Nc1ccc2oc(-c3ccccc3Br)nc2c1 | 5.2 |
| COc1ccccc1NC1=C(Cl)C(=O)N(c2ccc(C)cc2C)C1=O | 8.3 |
| COc1ccc(/C=C2\C(=O)NN(c3ccc(Cl)c(Cl)c3)C2=O)cc1OC | -13.2 |
| CCOC(=O)C1=C(c2ccccc2)N=c2s/c(=C\c3ccco3)c(=O)n2C1c1cccc(OC)c1OC (configuration not stated) | 76.4 |
| CCOc1ccc(C(=O)Nc2cccc3nsnc23)cc1[N+](=O)[O-] | 10.7 |
| COC(=O)c1c(C)oc2ccc(OC(=O)c3ccc(OC)c(OC)c3)cc12 | 10.8 |
